Measured values published in the supplement of paper PMC11732987, “Enantioselective OTUD7B fragment discovery through chemoproteomics screening and high-throughput optimisation” (Communications Chemistry, 2025).

Columns and labels:
Assay in all cases: log2 ratio of Biotin-Ahx-Ub-VS probe labelling (fragment/DMSO); higher = less target engagement (more negative = stronger competition), active = hit call of the paper (q ≤ 0.05, log2 ratio ≤ -1)
Conditions in all cases: compound concentration: 200 uM; treatment time: 3 h
USP42 = target: T1, USP42 (UniProt Q9H9J4)
T1 sequence (whole entry): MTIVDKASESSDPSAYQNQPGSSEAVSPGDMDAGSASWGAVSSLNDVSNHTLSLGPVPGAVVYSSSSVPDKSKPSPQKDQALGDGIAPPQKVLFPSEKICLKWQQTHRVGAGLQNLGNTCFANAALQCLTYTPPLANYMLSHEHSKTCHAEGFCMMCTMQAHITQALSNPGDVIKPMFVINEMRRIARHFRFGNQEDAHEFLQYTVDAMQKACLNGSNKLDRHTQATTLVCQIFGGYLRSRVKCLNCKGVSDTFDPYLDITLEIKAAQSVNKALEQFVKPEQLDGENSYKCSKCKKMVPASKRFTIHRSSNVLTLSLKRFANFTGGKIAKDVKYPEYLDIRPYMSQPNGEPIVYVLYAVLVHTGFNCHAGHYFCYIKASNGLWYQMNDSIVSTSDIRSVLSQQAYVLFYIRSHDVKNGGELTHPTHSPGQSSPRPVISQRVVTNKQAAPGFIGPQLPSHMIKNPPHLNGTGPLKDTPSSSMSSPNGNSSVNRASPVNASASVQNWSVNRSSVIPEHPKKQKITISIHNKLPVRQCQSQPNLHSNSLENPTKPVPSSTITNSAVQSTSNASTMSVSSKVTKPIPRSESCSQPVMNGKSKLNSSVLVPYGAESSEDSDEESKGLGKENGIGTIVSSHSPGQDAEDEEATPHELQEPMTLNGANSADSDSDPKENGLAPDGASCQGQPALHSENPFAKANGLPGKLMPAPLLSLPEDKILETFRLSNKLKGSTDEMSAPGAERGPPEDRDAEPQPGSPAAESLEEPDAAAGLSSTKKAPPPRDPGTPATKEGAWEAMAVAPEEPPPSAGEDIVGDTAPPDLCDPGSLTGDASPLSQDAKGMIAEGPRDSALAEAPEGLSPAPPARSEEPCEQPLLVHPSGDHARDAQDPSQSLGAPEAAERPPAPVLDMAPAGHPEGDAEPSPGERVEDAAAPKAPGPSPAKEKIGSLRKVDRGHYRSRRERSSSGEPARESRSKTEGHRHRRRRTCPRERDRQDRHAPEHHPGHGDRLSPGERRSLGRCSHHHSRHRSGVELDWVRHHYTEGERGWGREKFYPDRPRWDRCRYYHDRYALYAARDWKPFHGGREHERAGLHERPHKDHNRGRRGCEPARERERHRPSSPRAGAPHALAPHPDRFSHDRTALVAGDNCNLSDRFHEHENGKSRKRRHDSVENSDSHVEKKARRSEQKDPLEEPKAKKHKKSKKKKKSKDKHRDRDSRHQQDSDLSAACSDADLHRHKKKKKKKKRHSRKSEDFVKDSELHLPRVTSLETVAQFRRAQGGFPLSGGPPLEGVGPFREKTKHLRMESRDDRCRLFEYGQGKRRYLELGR
In short: (§1)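 The table lists average log2 ratios of fragment over vehicle, from an unpaired t-test on global-median-normalised Spectronaut label-free quantities. Proteins with ≥2 unique peptides were used. Samples were HEK293T lysate (495 µg) treated in triplicate with fragment at 200 µM or vehicle for 3 h, then with Biotin-Ahx-Ub-VS (0.5 µM final) for 1 h, with labelled DUBs NeutrAvidin-enriched and run by diaPASEF LC-MS/MS.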

USP46 = USP46 (UniProt P62068)
In short: as §1

USP47 = target: T2, USP47 (UniProt Q96K76)
T2 sequence (whole entry): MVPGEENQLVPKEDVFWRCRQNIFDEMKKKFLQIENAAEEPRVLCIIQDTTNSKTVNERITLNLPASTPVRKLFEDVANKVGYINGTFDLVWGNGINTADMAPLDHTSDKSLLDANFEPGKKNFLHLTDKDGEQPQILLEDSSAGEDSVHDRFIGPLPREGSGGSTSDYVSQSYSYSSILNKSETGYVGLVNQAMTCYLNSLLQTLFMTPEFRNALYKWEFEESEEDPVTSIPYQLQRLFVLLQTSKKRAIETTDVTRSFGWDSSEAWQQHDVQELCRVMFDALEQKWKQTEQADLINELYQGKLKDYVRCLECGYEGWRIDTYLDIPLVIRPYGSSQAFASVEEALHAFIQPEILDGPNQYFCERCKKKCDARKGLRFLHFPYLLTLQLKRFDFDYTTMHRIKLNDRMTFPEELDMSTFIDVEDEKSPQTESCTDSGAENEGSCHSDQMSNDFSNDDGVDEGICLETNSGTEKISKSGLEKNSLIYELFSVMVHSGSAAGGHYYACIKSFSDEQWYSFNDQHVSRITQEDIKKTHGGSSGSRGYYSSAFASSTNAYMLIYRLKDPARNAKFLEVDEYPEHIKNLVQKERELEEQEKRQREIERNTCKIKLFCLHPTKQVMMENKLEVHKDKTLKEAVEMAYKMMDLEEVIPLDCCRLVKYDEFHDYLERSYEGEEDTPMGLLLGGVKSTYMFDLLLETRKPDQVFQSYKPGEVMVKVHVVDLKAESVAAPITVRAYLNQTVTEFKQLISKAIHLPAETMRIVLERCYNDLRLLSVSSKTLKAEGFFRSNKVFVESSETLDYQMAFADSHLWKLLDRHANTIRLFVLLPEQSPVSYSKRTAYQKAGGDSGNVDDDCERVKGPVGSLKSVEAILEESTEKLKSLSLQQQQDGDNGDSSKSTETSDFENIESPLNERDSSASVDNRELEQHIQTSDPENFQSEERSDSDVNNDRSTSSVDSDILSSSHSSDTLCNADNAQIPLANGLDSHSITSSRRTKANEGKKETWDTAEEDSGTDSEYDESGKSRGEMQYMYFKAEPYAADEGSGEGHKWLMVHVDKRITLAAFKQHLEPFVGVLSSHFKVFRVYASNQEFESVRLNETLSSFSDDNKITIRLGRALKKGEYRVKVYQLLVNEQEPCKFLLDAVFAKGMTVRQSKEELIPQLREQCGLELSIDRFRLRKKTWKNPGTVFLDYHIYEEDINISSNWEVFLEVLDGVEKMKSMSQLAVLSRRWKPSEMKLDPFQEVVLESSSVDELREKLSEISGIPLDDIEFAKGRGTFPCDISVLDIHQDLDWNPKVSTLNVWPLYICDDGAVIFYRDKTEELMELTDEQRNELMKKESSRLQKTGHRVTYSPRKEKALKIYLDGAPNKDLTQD
In short: as §1

USP48 = target: T3, USP48 (UniProt Q86UV5)
T3 sequence (whole entry): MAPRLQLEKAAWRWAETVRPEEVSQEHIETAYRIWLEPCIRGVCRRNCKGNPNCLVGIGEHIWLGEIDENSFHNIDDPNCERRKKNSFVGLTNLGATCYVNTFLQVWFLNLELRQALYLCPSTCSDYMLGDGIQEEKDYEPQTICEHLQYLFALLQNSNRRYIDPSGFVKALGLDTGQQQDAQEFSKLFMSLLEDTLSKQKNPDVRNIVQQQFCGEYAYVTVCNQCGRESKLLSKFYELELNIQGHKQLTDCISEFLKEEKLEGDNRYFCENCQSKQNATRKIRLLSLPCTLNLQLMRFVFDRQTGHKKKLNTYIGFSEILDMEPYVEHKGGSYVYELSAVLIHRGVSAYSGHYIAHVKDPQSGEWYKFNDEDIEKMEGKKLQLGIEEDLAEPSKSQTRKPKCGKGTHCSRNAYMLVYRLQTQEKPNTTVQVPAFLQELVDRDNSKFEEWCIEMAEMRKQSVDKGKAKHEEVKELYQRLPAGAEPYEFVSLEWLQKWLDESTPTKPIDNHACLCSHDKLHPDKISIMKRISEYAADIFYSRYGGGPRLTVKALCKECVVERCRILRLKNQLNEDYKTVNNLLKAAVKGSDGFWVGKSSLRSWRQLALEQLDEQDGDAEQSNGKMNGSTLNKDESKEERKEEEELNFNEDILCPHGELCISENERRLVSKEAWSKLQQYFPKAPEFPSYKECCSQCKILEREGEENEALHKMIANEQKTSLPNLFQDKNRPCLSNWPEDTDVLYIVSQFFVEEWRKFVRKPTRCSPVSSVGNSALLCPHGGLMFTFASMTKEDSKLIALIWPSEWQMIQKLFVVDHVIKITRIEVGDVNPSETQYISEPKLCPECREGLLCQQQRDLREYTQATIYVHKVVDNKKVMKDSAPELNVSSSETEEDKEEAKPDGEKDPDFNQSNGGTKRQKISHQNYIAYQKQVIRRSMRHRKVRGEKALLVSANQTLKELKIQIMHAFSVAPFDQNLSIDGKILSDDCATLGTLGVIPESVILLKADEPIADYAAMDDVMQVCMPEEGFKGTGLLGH
In short: as §1

USP5 = target: T4, USP5 (UniProt P45974)
T4 sequence (whole entry): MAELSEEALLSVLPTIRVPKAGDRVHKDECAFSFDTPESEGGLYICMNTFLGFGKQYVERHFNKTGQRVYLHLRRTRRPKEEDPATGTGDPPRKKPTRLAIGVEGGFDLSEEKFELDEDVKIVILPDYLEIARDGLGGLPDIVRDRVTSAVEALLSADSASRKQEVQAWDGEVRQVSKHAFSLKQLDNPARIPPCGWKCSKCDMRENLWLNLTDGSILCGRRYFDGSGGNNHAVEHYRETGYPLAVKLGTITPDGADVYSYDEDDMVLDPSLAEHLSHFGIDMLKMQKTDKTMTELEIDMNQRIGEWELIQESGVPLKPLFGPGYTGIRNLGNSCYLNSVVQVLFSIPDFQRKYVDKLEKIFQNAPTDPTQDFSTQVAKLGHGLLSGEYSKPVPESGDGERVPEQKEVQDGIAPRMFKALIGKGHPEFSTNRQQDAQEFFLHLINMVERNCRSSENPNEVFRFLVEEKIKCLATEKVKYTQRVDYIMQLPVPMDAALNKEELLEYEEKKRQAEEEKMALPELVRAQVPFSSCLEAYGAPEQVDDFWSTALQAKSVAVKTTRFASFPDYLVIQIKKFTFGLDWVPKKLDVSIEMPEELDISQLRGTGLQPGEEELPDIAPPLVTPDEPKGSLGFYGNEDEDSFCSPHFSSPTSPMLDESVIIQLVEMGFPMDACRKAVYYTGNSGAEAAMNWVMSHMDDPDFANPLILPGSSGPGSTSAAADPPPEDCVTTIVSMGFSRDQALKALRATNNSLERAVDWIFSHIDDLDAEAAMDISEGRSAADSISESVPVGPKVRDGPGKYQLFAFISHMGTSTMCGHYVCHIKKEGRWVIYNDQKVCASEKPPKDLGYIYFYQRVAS
In short: as §1

USP54 = USP54 (UniProt Q70EL1)
In short: as §1

USP7 = USP7 (UniProt Q93009)
In short: as §1

USP8 = target: T5, USP8 (UniProt P40818)
T5 sequence (whole entry): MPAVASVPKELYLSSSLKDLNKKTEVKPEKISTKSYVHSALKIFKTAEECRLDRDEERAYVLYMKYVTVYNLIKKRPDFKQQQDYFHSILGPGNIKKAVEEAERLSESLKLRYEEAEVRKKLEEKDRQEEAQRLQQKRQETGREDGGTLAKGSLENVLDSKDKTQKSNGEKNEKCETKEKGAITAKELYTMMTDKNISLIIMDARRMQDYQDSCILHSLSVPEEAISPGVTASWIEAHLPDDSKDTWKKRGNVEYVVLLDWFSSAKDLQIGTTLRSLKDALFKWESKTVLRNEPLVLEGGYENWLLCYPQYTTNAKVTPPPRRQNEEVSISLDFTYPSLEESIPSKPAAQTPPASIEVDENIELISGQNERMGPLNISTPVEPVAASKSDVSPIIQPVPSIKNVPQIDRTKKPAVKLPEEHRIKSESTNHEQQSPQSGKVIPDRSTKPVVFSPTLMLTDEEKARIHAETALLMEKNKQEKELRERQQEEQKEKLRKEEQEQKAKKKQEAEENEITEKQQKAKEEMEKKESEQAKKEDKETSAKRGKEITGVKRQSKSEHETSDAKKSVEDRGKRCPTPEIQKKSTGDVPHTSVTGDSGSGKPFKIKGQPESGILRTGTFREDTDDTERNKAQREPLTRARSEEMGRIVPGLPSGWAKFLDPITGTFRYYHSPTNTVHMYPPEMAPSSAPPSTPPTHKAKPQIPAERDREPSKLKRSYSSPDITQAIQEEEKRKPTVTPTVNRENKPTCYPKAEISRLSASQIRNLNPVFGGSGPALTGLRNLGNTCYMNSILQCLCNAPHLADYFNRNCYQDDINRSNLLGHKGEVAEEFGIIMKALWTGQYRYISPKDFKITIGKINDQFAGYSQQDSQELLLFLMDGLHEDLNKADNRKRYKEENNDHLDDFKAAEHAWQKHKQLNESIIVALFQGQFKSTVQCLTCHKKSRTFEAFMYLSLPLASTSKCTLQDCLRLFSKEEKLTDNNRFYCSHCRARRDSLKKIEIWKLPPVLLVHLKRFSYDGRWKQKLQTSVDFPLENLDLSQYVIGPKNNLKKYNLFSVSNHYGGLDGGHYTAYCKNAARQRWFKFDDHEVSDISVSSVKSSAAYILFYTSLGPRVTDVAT
In short: as §1

USP9X = USP9X (UniProt Q93008)
In short: as §1

UniProt O00487 = target: UniProt O00487
In short: as §1

Measured: log2 ratio of Biotin-Ahx-Ub-VS probe labelling

Sequence of USP54 (Q70EL1 whole entry): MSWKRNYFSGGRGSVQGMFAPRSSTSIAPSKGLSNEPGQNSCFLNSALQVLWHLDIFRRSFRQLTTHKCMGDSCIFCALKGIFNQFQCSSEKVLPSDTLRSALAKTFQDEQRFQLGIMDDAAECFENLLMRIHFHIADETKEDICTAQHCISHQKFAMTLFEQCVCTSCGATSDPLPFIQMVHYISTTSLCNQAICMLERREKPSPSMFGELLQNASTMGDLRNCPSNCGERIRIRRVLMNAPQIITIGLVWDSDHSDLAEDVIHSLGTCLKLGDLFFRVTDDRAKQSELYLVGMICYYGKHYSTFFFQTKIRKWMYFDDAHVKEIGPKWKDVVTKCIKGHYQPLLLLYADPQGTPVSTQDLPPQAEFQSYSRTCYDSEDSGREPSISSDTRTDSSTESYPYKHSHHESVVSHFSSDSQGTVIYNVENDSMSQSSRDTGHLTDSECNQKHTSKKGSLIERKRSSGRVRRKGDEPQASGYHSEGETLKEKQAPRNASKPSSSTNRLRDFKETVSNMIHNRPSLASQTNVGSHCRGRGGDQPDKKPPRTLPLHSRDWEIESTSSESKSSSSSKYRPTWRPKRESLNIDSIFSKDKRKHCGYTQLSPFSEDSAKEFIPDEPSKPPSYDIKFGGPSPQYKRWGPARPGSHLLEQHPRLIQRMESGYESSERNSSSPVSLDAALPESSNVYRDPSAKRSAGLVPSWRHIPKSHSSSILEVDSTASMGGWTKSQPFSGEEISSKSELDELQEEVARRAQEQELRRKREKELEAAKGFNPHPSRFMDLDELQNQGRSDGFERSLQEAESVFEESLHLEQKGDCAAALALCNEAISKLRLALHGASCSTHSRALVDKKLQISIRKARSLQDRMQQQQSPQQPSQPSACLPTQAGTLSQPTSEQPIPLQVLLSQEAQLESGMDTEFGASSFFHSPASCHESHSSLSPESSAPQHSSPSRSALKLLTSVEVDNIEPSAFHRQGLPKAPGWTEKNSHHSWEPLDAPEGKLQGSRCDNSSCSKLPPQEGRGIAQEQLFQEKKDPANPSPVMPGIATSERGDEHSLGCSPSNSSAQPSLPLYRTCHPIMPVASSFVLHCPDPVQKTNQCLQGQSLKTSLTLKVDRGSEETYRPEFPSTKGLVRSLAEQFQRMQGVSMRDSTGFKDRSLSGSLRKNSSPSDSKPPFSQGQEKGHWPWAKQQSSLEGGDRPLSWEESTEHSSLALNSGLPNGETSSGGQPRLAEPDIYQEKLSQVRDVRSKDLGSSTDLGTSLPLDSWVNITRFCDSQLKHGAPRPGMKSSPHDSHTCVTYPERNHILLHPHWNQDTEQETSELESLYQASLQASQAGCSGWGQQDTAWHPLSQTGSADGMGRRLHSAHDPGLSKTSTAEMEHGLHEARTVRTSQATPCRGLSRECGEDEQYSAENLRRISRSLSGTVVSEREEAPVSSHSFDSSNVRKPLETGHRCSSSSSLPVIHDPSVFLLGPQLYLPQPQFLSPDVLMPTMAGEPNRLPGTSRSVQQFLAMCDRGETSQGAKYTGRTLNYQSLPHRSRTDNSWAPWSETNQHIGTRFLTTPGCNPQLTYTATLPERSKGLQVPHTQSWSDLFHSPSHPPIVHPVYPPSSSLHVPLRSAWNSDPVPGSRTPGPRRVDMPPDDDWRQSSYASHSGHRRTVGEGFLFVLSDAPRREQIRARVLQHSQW
Sequence of USP9X (Q93008 whole entry): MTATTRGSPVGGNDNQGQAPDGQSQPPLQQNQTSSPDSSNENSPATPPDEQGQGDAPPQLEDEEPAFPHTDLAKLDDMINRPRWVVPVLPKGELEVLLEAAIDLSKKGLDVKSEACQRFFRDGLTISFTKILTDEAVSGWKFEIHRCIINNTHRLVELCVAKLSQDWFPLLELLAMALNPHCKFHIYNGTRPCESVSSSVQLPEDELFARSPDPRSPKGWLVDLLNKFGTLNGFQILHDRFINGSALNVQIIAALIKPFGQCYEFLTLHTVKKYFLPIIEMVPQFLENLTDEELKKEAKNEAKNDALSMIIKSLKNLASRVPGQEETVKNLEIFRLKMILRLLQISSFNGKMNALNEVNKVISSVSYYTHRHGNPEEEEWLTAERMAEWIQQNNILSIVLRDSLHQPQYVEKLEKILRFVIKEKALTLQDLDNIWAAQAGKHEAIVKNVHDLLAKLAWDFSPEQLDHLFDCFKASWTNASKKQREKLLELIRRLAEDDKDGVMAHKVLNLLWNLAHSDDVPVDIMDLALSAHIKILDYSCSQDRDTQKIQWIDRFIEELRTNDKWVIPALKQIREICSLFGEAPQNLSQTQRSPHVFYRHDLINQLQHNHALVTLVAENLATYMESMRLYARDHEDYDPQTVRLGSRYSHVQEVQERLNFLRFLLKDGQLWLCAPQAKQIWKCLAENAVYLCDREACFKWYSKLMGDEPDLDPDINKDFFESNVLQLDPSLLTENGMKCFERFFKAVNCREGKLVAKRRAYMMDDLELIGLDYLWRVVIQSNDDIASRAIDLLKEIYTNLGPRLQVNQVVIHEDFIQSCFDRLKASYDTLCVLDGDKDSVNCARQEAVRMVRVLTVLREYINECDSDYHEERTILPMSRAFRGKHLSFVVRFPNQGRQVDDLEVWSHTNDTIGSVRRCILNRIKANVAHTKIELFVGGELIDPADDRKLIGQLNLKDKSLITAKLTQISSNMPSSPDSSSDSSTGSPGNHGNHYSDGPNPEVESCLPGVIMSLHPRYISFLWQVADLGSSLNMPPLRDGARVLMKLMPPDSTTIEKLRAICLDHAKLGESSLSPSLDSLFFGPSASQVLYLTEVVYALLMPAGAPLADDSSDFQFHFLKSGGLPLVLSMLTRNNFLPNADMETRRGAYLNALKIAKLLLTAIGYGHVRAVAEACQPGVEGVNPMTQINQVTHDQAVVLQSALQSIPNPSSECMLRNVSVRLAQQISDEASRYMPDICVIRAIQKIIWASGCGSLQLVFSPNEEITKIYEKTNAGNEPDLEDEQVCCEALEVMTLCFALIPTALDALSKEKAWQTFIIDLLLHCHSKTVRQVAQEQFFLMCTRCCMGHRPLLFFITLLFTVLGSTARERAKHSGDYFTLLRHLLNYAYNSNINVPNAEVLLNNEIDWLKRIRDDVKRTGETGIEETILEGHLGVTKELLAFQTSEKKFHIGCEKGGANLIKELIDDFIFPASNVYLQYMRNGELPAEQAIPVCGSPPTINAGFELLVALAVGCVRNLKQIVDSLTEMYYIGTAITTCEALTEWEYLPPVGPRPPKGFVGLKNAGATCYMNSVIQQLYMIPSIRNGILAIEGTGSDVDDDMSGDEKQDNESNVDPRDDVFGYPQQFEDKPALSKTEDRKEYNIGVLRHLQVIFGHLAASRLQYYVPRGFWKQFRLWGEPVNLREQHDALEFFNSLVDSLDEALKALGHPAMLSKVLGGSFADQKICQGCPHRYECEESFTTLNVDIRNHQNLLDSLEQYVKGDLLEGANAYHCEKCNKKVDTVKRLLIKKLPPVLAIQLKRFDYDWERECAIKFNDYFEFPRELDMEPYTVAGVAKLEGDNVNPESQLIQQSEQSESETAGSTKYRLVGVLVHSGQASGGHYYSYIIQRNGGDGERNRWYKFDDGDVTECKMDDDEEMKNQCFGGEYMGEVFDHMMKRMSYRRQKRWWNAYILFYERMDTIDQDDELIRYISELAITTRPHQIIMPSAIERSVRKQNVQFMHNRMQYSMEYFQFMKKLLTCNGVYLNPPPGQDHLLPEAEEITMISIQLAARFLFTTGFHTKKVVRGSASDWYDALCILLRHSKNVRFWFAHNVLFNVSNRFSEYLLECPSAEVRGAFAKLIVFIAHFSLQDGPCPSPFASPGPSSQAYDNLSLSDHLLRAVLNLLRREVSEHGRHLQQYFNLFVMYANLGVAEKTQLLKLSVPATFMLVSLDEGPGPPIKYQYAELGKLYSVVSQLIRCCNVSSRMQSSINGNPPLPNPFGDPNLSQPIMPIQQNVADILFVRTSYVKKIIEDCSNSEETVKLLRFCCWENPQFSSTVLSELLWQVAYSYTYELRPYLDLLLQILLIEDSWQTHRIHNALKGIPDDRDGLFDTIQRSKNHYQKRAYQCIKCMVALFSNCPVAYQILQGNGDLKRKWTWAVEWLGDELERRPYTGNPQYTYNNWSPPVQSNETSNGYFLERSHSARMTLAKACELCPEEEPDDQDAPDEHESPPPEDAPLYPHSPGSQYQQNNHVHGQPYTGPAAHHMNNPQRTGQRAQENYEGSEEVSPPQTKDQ
Sequence of UniProt O00487 (O00487 whole entry): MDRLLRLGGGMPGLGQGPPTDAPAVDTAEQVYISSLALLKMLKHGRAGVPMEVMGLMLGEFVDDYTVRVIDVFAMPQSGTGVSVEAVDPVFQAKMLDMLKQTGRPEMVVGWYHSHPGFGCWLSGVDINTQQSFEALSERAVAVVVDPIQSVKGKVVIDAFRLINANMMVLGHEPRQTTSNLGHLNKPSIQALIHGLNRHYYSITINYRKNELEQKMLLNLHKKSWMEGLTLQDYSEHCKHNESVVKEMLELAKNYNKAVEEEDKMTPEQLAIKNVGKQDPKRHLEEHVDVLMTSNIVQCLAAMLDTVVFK
Sequence of USP46 (P62068 whole entry): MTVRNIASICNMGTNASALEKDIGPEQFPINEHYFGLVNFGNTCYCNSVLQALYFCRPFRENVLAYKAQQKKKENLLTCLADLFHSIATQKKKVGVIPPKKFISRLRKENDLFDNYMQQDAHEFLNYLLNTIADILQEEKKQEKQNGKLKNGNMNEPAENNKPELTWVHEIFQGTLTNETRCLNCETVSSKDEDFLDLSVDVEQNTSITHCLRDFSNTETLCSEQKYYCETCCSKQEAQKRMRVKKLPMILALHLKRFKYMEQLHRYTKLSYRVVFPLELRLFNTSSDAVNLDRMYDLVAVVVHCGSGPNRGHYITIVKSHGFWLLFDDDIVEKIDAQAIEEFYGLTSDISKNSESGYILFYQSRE

O=C(CCl)NCC(=O)N1CCCC1
inactive: USP42 0.103 | USP46 0.0751 | USP47 0.107 | USP48 -0.00296 | USP5 0.205 | USP54 0.812 | USP7 -0.0345 | USP8 -0.434 | USP9X -0.168 | UniProt O00487 -0.0526
